Laboratory results taken from PubChem BioAssay AID2314 (National Center for Advancing Translational Sciences (NCATS), 2010).
The whole screen tested about 300,000 compounds, of which about 37,000 (12%) were called active. For the sample, actives were picked, then their nearest neighbours and some compounds at random. Unmarked numbers belong to inactive results. No stated cut-off is given here; in the data, active means max response mostly above about 13% (no sharp cut-off); inactive means mostly below about 14%.

Assay: Cycloheximide Counterscreen for Small Molecule Inhibitors of Shiga Toxin; further: read at 38.3 µM for the half of the compounds with a filed dose; 0% is about no effect
Details: cell reporter, cycloheximide protein synthesis inhibition counterscreen; hits give high values

SMILES | max response
Cn1c(-c2ccc(F)cc2)cnc1SCC(=O)NNC(=O)Cc1ccccc1 | -0.376%
O=C(CSc1nnnn1-c1ccc(O)cc1)N1N=C(c2ccc3ccccc3c2)CC1c1ccccc1 (configuration not stated) | 6%
COc1ccc(Cc2nnc(NC(=O)c3cc(OC)c(OC)c(OC)c3)s2)cc1OC | -3.75%
CCOc1ccc(N(CC)S(=O)(=O)c2cccc3nsnc23)cc1 | -1.34%
CNC(=O)c1csc(-c2ccccc2)n1 | 13.6% (active)
COc1ccc(N2CCN(C(=O)CCc3nc(-c4ccc(C)cc4)no3)CC2)cc1 | -3.69%
O=C(O)C1CC=CCC1C(=O)Nc1ccccc1C(=O)N1CCN(c2ccccc2)CC1 (configuration not stated) | -3.82%
O=C(Nc1ccc(F)c([N+](=O)[O-])c1)C1CC(=O)N(Cc2ccccc2)C1 (configuration not stated) | -3.3%
Cc1ccc(NC(=O)Cn2c(=O)n(CCC(=O)NC3CCN(Cc4ccccc4)CC3)c(=O)c3ccccc32)cc1 | -1.8%
Cc1cccc(Nc2ccccc2C(=O)NCc2ccco2)c1C | -4.07%
O=C(Nc1n[nH]c(C(F)(F)F)n1)c1cccs1 | -2.4%
Cc1ccc(NC(=O)NC(=O)N(C2CCCCC2)S(=O)(=O)c2ccccc2)cc1 | 40.9% (active)
CCO[C@H]1OC(C(=O)NCc2ccccc2)=C[C@@H](c2coc3ccccc3c2=O)[C@@H]1CCCO | -1.05%
CCOC(=O)C1CCCN(Cc2nc(N)nc(Nc3ccc(C)cc3)n2)C1 (configuration not stated) | 0.836%
Cn1c2ccc(F)cc2c2nnc(NN)nc21 | 0.49%
NC(N)=Nc1nc2ccc(Br)cc2c(=O)[nH]1 | 1.64%
CCN(CC(=O)NCc1ccco1)S(=O)(=O)c1ccc(F)cc1 | -3.33%
COCCN(C(=O)C(C)C)c1nnc(-c2ccc(C(C)(C)C)cc2)s1 | 13.2%
COc1cccc(OCC(O)CNC(=O)c2oc3c(C)c(C)ccc3c2C)c1 (configuration not stated) | -4.29%
Cc1ccc(S(=O)(=O)N(Cc2cc3ccccc3[nH]c2=O)CC2CCCO2)cc1 (configuration not stated) | -1.24%
CCOC(=O)CCCN1CC(O)=C(c2nc3ccccc3s2)C1=N | 6.59%
Cc1ccc2cc3cc(C(=O)N4CCCCCC4)oc3nc2c1 | 43.7% (active)
Cc1ccc(C(=O)NNC(=O)c2cc3cc4ccccc4nc3s2)cc1 | -2.84%
CN1CCN(C(=O)/C(=C\c2cccs2)NC(=O)c2cccs2)CC1 | 8.48%
CCc1ccc2oc(-c3ccc(N)cc3)nc2c1 | 38.2% (active)

SMILES | max response
O=c1c2ccccc2nc(/C=C/c2ccc(F)cc2)n1-c1ccccc1O | 6.44%
CCOc1cccc(-n2nnnc2-c2ccc(OC)cc2)c1 | -3.31%
O=c1c2c(nc3n1CCCCC3)sc1c(O)cccc12 | 12.7%
c1ccc(CSc2ncnc3c2sc2nc(N4CCOCC4)c4c(c23)CCCC4)cc1 | -3.72%
Cc1ccc(-c2nn(-c3cccc(F)c3)cc2CNCCc2ccncc2)o1 | 5.75%
O=S(=O)(/N=C(/Nc1ccccn1)c1ccccc1)c1ccc(Cl)cc1 | 15.2% (active)
Cn1cc(C(=O)NCc2ccccc2F)cn1 | -3.82%
COc1ccc(/C=C2/C(=O)N(c3ccccc3)N=C2C)c(OC)c1 | -1.9%
Cc1cccc(N2CCN(C(=O)CN(C)S(=O)(=O)c3ccc4c(c3)CCC(=O)N4)CC2)c1C | -5.43%
CC(=C/c1ccccc1)/C=N/NC(=O)c1cc(C)oc1C | 34.8% (active)
CCOCCCNc1nc(-c2ccccc2)nc2ccccc12 | 7.13%
COC(=O)c1ccccc1NC(=O)C1(S(=O)(=O)c2ccc(Cl)cc2)CC1 | -5.97%
COC(=O)c1sccc1NC(=O)CCC1CCCC1 | 11%
Oc1ccc(-c2nncn2-c2ccccc2)cc1 | 1.52%
c1ccc(COc2ccccc2CNCc2cccnc2)cc1 | 2.03%
CCC(C)N1C(=O)S/C(=C/c2ccc(Sc3nc4ccccc4[nH]3)o2)C1=O (configuration not stated) | 8.57%
Cn1nc([N+](=O)[O-])nc1Sc1ccc(C(C)(C)C)cc1 | -3.02%
CCN(C(=O)Cc1c(C(=O)O)n(CC)c2ccccc12)c1ccccc1C | -1.37%
Brc1c(CSc2nncc3ccccc23)nc2ccccn12 | 38.5% (active)
Cc1c(CCO)sc[n+]1CC(=O)OC12CC3CC(CC(C3)C1)C2 | -2.92%
COc1ccc(N2CCN(C(=O)c3ccc(N4CCCCS4(=O)=O)cc3)CC2)cc1 | -2.57%
O=C(CN1CCN(c2ncccn2)CC1)Nc1ccccc1C(F)(F)F | -6.89%
Cc1ccc(OCCCC(=O)Nc2ccc(S(=O)(=O)Nc3cc(C)nc(C)n3)cc2)cc1 | -2.32%
O=C(CC1C(=O)NCCN1CC(c1ccccc1)c1ccccc1)NCC1CCOCC1 (configuration not stated) | -4.31%
Cc1ccc(C(=O)NN(CCC#N)C2=NS(=O)(=O)c3ccccc32)cc1 | 0.601%

SMILES | max response
c1ccc(C2CNCc3c2ccc2ccccc32)cc1 (configuration not stated) | -1.66%
CCOC(=O)Cn1c(O)c(N=NC(=O)CNC(=O)Cc2ccccc2)c2ccccc21 | 5.93%
O=[N+]([O-])c1cc(Br)c(O)c(/C=N/Nc2nc3ccccc3s2)c1 | 26%
CCOC(=O)N1CCN(CCC(=O)Nc2ccccc2)CC1 | -2.64%
c1ccc(-c2ccc(OCCN3CCOCC3)cc2)cc1 | 47.6% (active)
Cc1csc(NC(=O)CSc2nc(=O)cc(N)n2-c2ccc(F)cc2)n1 | 16.3%
C/C(CC(=O)Nc1cccc(F)c1)=N\NC(=O)C(=O)NC1CCCCC1 | 12.1% (active)
COc1cc(CO)ccc1OCC(=O)Nc1cccc2ccccc12 | -2.19%
CCC1CCCCN1C(=O)Nc1cccc(NC(=O)N2CCCCC2CC)c1 (configuration not stated) | 4.95%
COc1ccccc1C1CCN(c2ccc([N+](=O)[O-])cn2)CC1 | 4.09%
COC(=O)c1ccc(COc2ccc(/C=C/C(=O)c3ccc(OC)c(CSCC(=O)O)c3)cc2OC)cc1 | 16.2% (active)
O=C(CN1CCCCCC1)Nc1c(Cl)cc(Cl)cc1Cl | 21.3% (active)
O=C1OCCN1C(=O)[C@H]1[C@H](c2ccc(Cl)cc2)C(c2cccc(Cl)c2)=NN1c1ccc(Br)cc1 | 1.68%
O=C(COC(=O)C1CCCCC1)Nc1ccc([N+](=O)[O-])cc1 | 24.8% (active)
Cc1c(NS(=O)(=O)c2ccc(NC3CCCC3)c([N+](=O)[O-])c2)c(=O)n(-c2ccccc2)n1C | -1.22%
Cc1ccc(-c2noc(CCC(N)=O)n2)cc1 | 15.6% (active)
CCc1cccc(NC(=S)N(CCN(C)C)C2CCN(C(C)C)CC2)c1 | -3.94%
CC(=O)N1c2ccc(S(=O)(=O)N3CCC(C(=O)NC4CCCC(C)C4C)CC3)cc2CC1C (configuration not stated) | 4.81%
CC(=O)NCC(=O)N(C)C(C(=O)Nc1ccc2c(c1)OCCO2)c1ccccc1 (configuration not stated) | -1.79%
Cc1cc(C)c2nc(N3CCC(C(=O)NCCN4CCOCC4)CC3)sc2c1 | -2.32%
NS(=O)(=O)c1ccc(NC(=O)COC(=O)c2ccco2)cc1 | -1.96%
O=S(=O)(c1ccc(Br)cc1)c1nc(-c2ccccc2)oc1N1CCOCC1 | 4.42%
CCOC(=O)C1=C(CSc2nnnn2C)N(C)C(=O)NC1c1ccccc1 (configuration not stated) | -4.86%
O=C(Nn1cnc2ccccc2c1=O)c1ccc([N+](=O)[O-])cc1Cl | 3.29%
O=C(N/N=C/c1c[nH]c2ccccc12)c1cc2ccccc2o1 | 22.4% (active)

SMILES | max response
CC(=O)Nc1ccc(-c2csc(NC(=O)Nc3ccccc3)n2)cc1 | 10.8%
NC(=O)c1ccsc1NC(=O)c1ccco1 | 12.2%
COc1ccc(S(=O)(=O)N(C)CC(=O)NCCCN2CCOCC2)cc1Cl | -1.58%
O=C(Nc1ccccc1)Nc1ccc(C(F)(F)F)cn1 | 13%
CNC(=O)c1cc2c(ccc3ccccc32)oc1=N | 18.4%
Cc1ccc(Cl)c(NC(=O)CN2CCN(C=O)CC2)c1 | 5.32%
COc1ccc(CCNc2ncnc3c2nnn3Cc2ccccc2)cc1 | -1.82%
Cc1ccc(-c2nc(C#N)c(NCCCn3ccnc3)o2)cc1 | 16.7% (active)
C=C1CCN(Cc2ccc(OC)cc2)S(=O)(=O)c2ccccc21 | 12.8%
O=C(COC(=O)c1cccc(Br)c1)Nc1cccc2c1C(=O)c1ccccc1C2=O | 25.2% (active)
Cc1cc(-c2ccc(C)c(S(=O)(=O)Nc3ccc(S(N)(=O)=O)cc3)c2)on1 | 4.89%
CC(=O)Oc1ccc(NC(=O)CCC2CCCCC2)c(C(=O)O)c1 | -3.07%
CCCn1nc(NC(=O)C(C)C)c2cc3cc(OC)ccc3nc21 | 17%
CCN(CC)c1ccc2oc(=O)c(C)nc2c1 | 16.6% (active)
O=C(c1ccc(C(F)(F)F)cc1)C1CCCN(C(=O)c2csnn2)C1 (configuration not stated) | 1.58%
CC(C)c1cc(C(N)=O)c(NC(=O)c2cccc(COc3ccc(Br)cc3)c2)s1 | 142% (active)
COc1cccc(CC(=O)Nc2nc(-c3ccc(OC)c(OC)c3)cs2)c1 | -5.12%
COc1ccc(NC(=O)C2CCC(CNS(=O)(=O)c3csc(C(N)=O)c3)CC2)cc1OC (configuration not stated) | -7.21%
O=C(/C=C/c1ccc(F)cc1)NC(=S)NNC(=O)c1cccnc1 | -1.85%
Cc1ccc(Cn2cc(C(=O)NN)c(=O)c3ccc(F)cc32)cc1 | -3.85%
CC(=O)c1cc(C#N)c(N2CCCCC2)nc1C | 2.13%
CCc1ccc(-c2nnn(Cc3nn[nH]n3)n2)cc1 | -4.49%
